Compound activity deposited in PubChem BioAssay by National Center for Advancing Translational Sciences (NCATS).
Shown are actives, neighbours in structure and some others; about 14% of the full set was active somewhere.
HCMV antiviral: inhibitors of human cytomegalovirus. 410,000 tested, 4.5% active. activity change, negative = inhibition, % at 57.5 µM. HFF cells, HCMV-luciferase reporter, 72 h; stronger effect = lower value. AID 1259415; in the data active = activity change below about -60%; inconclusive = no clear call, values can overlap the other calls; inactive = above about -39%
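Steps: HFFs plated, 16 h 37C; compounds added; HCMV-luciferase added to MOI 1 PFU/cell; 72 h 37C; OneGlo reagent, 5 min room temperature; luminescence read, normalized to controls.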
HCV inhibitor: blocks hepatitis C virus | Huh7.5.1 HCVcc-Cre infection, luciferase reporter, 44 h | Potency, µM (series often up to 41.8 µM), actives largely listed as inhibitors | 340,000 tested, 3.4% active | AID 651820
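Infectious HCVcc-Cre (~0.5 moi) was added to cells just after compound, with cells seeded 4 h earlier at 1,000 per well. Luciferase activity after 44 h culture reported infection; substrate was incubated 15 min at room temperature before reading.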
Marburg entry inh: blocks Marburg virus binding to or entry into cells; AID 540276; Marburg virus pseudotyped entry inhibition, cell reporter; 300,000 tested, 1.8% active; Potency, µM (top dose mostly 37.8 µM), actives largely listed as inhibitors; calls by dose curve; tested in HEK293 cells
Pf growth 96h: P. falciparum growth inhibition at 96 hour, primary screen for plastid delayed-death inhibitors; P. falciparum luciferase reporter growth, 96 h; Potency, µM (top dose mostly 28.7 µM), usual class: inhibitors; 320,000 tested, 6.9% active; AID 504834
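Two-generation exposure (96 h) targets delayed-death phenotype. Reporter parasites carrying integrated firefly luciferase, in red cells at 2% hematocrit and 0.05% parasitemia final, kept at 37 C, 5% CO2; luminescence loss indicates inhibition.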
Pf growth 48h: P. falciparum growth inhibition at 48 hours (one generation); P. falciparum luciferase growth in erythrocytes, 48 h; Potency, µM (highest dose often 28.7 µM), most hits filed as inhibitors; 310,000 tested, 5.9% active; AID 504832
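Here the parasites carry a stable luciferase gene and grow inside erythrocytes in Albumax-based RPMI medium with compound for one erythrocytic cycle. Activity is scored as loss of luminescent signal.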
Lassa entry inh: Lassa virus entry inhibition | AID 540256 | Potency, µM (top dose mostly 37.9 µM), actives largely listed as inhibitors | 300,000 tested, 1.2% active | Lassa virus pseudotype entry inhibition, cell reporter; calls by dose curve; tested in HEK293 cells; also: nearly all actives have a fitted effect of over 50% in size
Hits are given with their value; 0 = inactive; ? = inconclusive; - = no result shown; [ ] = another dose, or the depositor's remark. Unless noted, calls follow the shape of the dose curve; as a rule, active = well fitted inhibition curve with a large enough effect; inconclusive = small, poorly fitted or top-dose-only effect, or another doubt; inactive = no such curve, though single readings can be large or run the other way.

SMILES | HCMV antiviral | HCV inhibitor | Marburg entry inh | Pf growth 96h | Pf growth 48h | Lassa entry inh
O=c1onc(-c2ccccc2)n1Cc1ccc([N+](=O)[O-])cc1 | -75.1 | - | - | - | - | -
S=c1[nH]nc(CN2CCCC2)n1Cc1ccccc1 | 0 | 0 | ? | 0 | 0 | 0
CC1CCCCN1S(=O)(=O)c1ccc(C(=O)N(CCCN(C)C)c2nc3cc4c(cc3s2)OCO4)cc1 (stereo not drawn) | -70 | 0 | ? | ? | ? | 0
C=CCn1c(COc2ccccc2)nc2ccccc21 | 0 | 0 | ? | 0 | 0 | 0
Cc1ccc(S(=O)(=O)c2c(Nc3ccccc3)sc(C(=O)c3ccc4c(c3)OCO4)c2N)cc1 | 0 | - | - | - | - | ?
CCC1CCCCN1S(=O)(=O)c1ccc(NC(=O)c2nc(S(C)(=O)=O)ncc2Cl)cc1 (stereo not drawn) | -112.8 | ? | 8.91µM | 0 | 0 | ?
CS(=O)(=O)CCNCc1ccc(-c2ccc3ncnc(Nc4ccc(OCc5cccc(C(F)(F)F)c5)cc4)c3c2)o1 | - | - | - | - | - | 28µM
COc1ccc(-c2nc3sc(CCNS(=O)(=O)c4ccccc4)c(C)n3n2)cc1 | ? | - | - | - | - | 0
CCCS(=O)(=O)NC(=O)C1(C)CCN(C(=O)c2ccnc(Cl)c2)C1 (stereo not drawn) | 0 | - | - | - | - | -
Cc1cc(C(F)(F)F)n2nc(-c3cnn(C)c3C(F)(F)F)c(Cl)c2n1 | 0 | 0 | 0 | ? | 3.29µM | 0
OCc1ccccc1-c1ccc2nccn2c1 | 0 | - | - | - | - | -
c1ccc2c(c1)OCC(c1csc3ncnc(N4CCCCC4)c13)O2 (stereo not drawn) | -88 | 0 | ? | ? | ? | 0
O=C(Nc1nc(-c2cccnc2)cs1)c1ccccc1[N+](=O)[O-] | 0 | ? | 0 | 0 | ? | -
Oc1c(C(c2ccco2)N2CCN(C(c3ccccc3)c3ccccc3)CC2)sc2ncnn12 (stereo not drawn) | 0 | 14µM | 0 | 4.1µM | - | -
O=C(NCc1cccc(Cl)c1)c1cc2c(s1)-c1ccccc1SC2 | 0 | - | 0 | - | - | 0
Cc1ccc(-n2nc3c(c2NC(=O)c2ccc4c(c2)OCO4)CS(=O)(=O)C3)c(C)c1 | 0 | 0 | 0 | 12µM | 0 | 0
COc1ccc(-c2c(C)nn(-c3ccccc3)c2NC(C)=O)cc1OC | 0 | 0 | - | 0 | 0 | -
CCOC(=O)c1nn(-c2ccc(F)cc2)c(=O)cc1OCC(=O)Nc1ccc(OCC)cc1 | 0 | 0 | 0 | 0 | 0 | 0
O=S(=O)(c1ccc(-c2csc(-c3cccnc3)n2)cc1)N1CCOCC1 | -63.9 | 0 | ? | 0 | ? | 0
CCOC(=O)N(C)C[C@@H]1OCc2cnnn2CCCC(=O)N([C@H](C)CO)C[C@@H]1C | 0 | - | - | - | - | -
N=c1ccn(Cc2ccc(Cl)cc2)cc1 | -93 | 1.1µM | ? | 0 | 1.9µM | ?
O=[N+]([O-])c1ccc(/C=N/n2cnc3ccccc32)s1 | 0 | ? | ? | ? | 5.9µM | ?
Cc1cc(/C=C2\SC(=O)N(C)C2=O)c(C)n1-c1ccc(O)cc1 | -69 | ? | - | 0 | 0 | -
COc1ccccc1NC(=O)CN1CCCCC1 | 0 | 0 | 0 | 0 | 0 | 0
Cc1cccc(/C(N)=N/OC(=O)N2CCOCC2)c1 | -74 | ? | 23µM | 2.6µM | ? | 16µM
SMILES | HCMV antiviral | HCV inhibitor | Marburg entry inh | Pf growth 96h | Pf growth 48h | Lassa entry inh
NC(N)=N/N=C(\N=Nc1ccccc1)c1ccc(Cl)cc1 | 0 | ? | ? | - | - | 16µM
Cc1nonc1OCCNCc1c(C(=O)N2CCCCCCC2)nc2ccc(Cl)cn12 | 0 | 0 | - | 0 | 3.7µM | -
C=CCOC(=O)C1=C(C)NC(C)=C(C(=O)OCC=C)C1c1ccco1 | 0 | 11µM | 0 | ? | ? | -
N=c1c2cn[nH]c2nc(SCC(=O)c2ccc(Br)cc2)n1-c1ccc(Br)cc1 | 0 | 0 | ? | 7.38µM | 0 | 0
COc1ccc(/C=C/C(=O)O)cc1 | 0 | 0.79µM | - | 0 | 0 | -
Cc1cc(Cl)cc(C)c1OCC(=O)N1CCN(c2ncccn2)CC1 | 0 | 0 | - | ? | ? | -
Cc1cc(C)n(-c2nc(NCCO)c3c4c(sc3n2)CCCC4)n1 | 0 | 7.08µM | ? | 0 | ? | ?
CCCCC(=O)NC(c1cccc([N+](=O)[O-])c1)c1c(OC(C)=O)ccc2ccccc12 (stereo not drawn) | ? | ? | 0 | 0 | 0.83µM | 0
COc1cccc(/C=N/Nc2snc(SC)c2C#N)c1O | -98.2 | ? | ? | 0 | 0 | ?
COc1ccc(C(=O)Nc2nc(-c3ccccc3)c(C(C)=O)s2)c(OC)c1 | 0 | 12.6µM | ? | 0 | 0 | -
O=C(NCc1ccc(F)cc1)C(=O)NCC1CCCN1S(=O)(=O)c1ccccc1 (stereo not drawn) | 0 | 0[8.37 µM] | ? | 0 | 0 | ?
CCCc1noc(-c2ccc(NCc3ccc(C)cc3)c([N+](=O)[O-])c2)n1 | 0 | - | 0 | - | - | 0
